Experimental data taken from PubChem BioAssay (NCI).
This is part of a sample that, as a whole, favours compounds with a hit. Of some 79,000 tested, about 15% had one in any assay. Rule as the data show it: active = growth inhibition above about 70%; inactive = the rest.

Key:
[1] = NCI Yeast Anticancer Drug Screen. Data for the wt1 strain (AID 149);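 also: 0% = growth of vehicle-treated wt1 cultures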; details: S. cerevisiae wt1 strain (SPY 50644) growth inhibition, hits give high values
Summary of the method: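 Yeast wt1 strain exposed to compounds; growth inhibition measured relative to vehicle-treated controls.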

[2] = NCI Yeast Anticancer Drug Screen. Data for the rad50EPP+ strain (AID 151);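 also: 0% = growth of vehicle-treated control cultures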; details: S. cerevisiae rad50 mutant strain, hits give high values
Summary of the method: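 One strain with a rad50 alteration (rad50EPP+) was compound-treated, its growth then compared to that of vehicle controls.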

[3] = NCI Yeast Anticancer Drug Screen. Data for the mgt1 strain (AID 153); details: S. cerevisiae mgt1 mutant growth inhibition, hits give high values
Summary of the method: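 After exposure of the mgt1 yeast mutant to compound, growth was measured and reported as inhibition compared with vehicle controls.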

[4] = NCI Yeast Anticancer Drug Screen. Data for the rad50 strain (AID 155);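 also: 0% = growth of vehicle-only cultures of the same strain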; details: S. cerevisiae rad50 strain growth inhibition, hits give high values
Summary of the method: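 Yeast carrying a defined DNA repair defect were exposed to test compounds, and growth was compared with vehicle-treated controls to give percent inhibition.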

[5] = NCI Yeast Anticancer Drug Screen. Data for the mec2-1 strain (AID 157); details: S. cerevisiae mec2-1 strain, hits give high values
Summary of the method: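 Test agents were screened against the mec2-1 yeast strain, with defined DNA repair or cell cycle alteration. Growth was scored as inhibition against vehicle-only controls.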

[6] = NCI Yeast Anticancer Drug Screen. Data for the rad14 strain (AID 159);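 also: 0% = growth of vehicle-treated control cultures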; details: S. cerevisiae rad14 strain growth inhibition, hits give high values
Summary of the method: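 Yeast cells carrying a defined DNA-repair defect were exposed to compounds, and growth inhibition was calculated relative to vehicle-treated control cultures.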

[7] = NCI Yeast Anticancer Drug Screen. Data for the sgs1 mgt1 strain (AID 161);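 also: 0% = growth of cultures given vehicle only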; details: S. cerevisiae sgs1 mgt1 strain, at 50.0 µM, hits give high values
Summary of the method: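 Inhibition of yeast growth, normalised to vehicle-treated controls, is reported for a strain bearing genetic alterations in DNA damage repair.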

[8] = NCI Yeast Anticancer Drug Screen. Data for the CLN2oe strain (AID 163);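 also: 0% = growth of vehicle-only control cultures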; details: S. cerevisiae CLN2oe strain, hits give high values
Summary of the method: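 Here, growth inhibition in a cell-cycle-altered yeast strain after compound exposure was quantified against vehicle control growth.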

[9] = NCI Yeast Anticancer Drug Screen. Data for the cln2 rad14 strain (AID 165);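 also: 0% = growth equal to vehicle treated cultures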; details: S. cerevisiae cln2 rad14 strain, at 50.0 µM, hits give high values
Summary of the method: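 Growth of compound-exposed yeast (cln2 rad14 genotype) measured and expressed as inhibition relative to vehicle.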

[10] = NCI Yeast Anticancer Drug Screen. Data for the bub3 strain (AID 167); details: S. cerevisiae bub3 mutant strain, hits give high values
Summary of the method: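 Compounds were applied to a genetically altered yeast strain carrying a cell-cycle control defect. Growth inhibition was scored against vehicle-treated controls.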

[11] = NCI Yeast Anticancer Drug Screen. Data for the wt2 strain (AID 169);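 also: 0% = growth of vehicle-treated yeast cultures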; details: S. cerevisiae wt2 strain growth inhibition, hits give high values
Summary of the method: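 Genetically defined yeast strains from a DNA-repair/cell-cycle panel were used. Compound-exposed yeast growth was measured, and the inhibition was calculated relative to vehicle treatment.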

[12] = NCI Yeast Anticancer Drug Screen. Data for the mlh1 strain (AID 171);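 also: 0% = growth of vehicle-treated control cultures of the same strain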; details: S. cerevisiae mlh1 strain growth inhibition, hits give high values
Summary of the method: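 Here the genetically defined yeast mutant is grown with each compound, and the extent to which its growth falls below that of vehicle-exposed cells is reported.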

[13] = NCI Yeast Anticancer Drug Screen. Data for the sgs1 strain (AID 173);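 also: 0% = growth of vehicle-only control cultures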; details: S. cerevisiae sgs1 mutant, hits give high values
Summary of the method: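 Relative growth inhibition, referenced to vehicle, was determined in a yeast strain with a defined alteration affecting DNA damage repair or cell cycle control after compound exposure.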

[14] = NCI Yeast Anticancer Drug Screen. Data for the mlh1 rad18 strain (AID 175); details: S. cerevisiae mlh1 rad18 strain growth inhibition; at 50.0 µM; hits give high values
Summary of the method: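 In this whole-cell yeast screen, a strain with altered DNA damage repair is challenged with compound, and its growth is measured against matched vehicle-treated controls.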

[15] = NCI Yeast Anticancer Drug Screen. Data for the rad18 strain (AID 177); details: S. cerevisiae rad18 mutant growth inhibition, hits give high values
Summary of the method: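 Screen uses a yeast strain with a defined lesion in DNA damage repair; compound effect is read as loss of growth compared to untreated vehicle cultures.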

Measured: growth inhibition

CC[C@]1(O)C[C@H]2CN(CCc3c([nH]c4ccccc34)[C@@](C(=O)OC)(c3cc4c(cc3OC)N(C)[C@H]3[C@@](O)(C(=O)OC)[C@H](OC(C)=O)[C@]5(CC)C=CCN6CC[C@]43[C@@H]65)C2)C1
inactive: [1]; at 1.2 µM 1% | [1]; at 3.7 µM -1% | [1]; at 11.0 µM -2% | [1]; at 33.0 µM -1% | [1]; at 100.0 µM -19% | [2]; at 1.2 µM -2% | [2]; at 3.7 µM -3% | [2]; at 11.0 µM -2% | [2]; at 33.0 µM -1% | [2]; at 100.0 µM -6% | [3]; at 1.2 µM -2% | [3]; at 3.7 µM -3% | [3]; at 11.0 µM -1% | [3]; at 33.0 µM -2% | [3]; at 100.0 µM -6% | [4]; at 1.2 µM -2% | [4]; at 3.7 µM -3% | [4]; at 11.0 µM 2% | [4]; at 33.0 µM -4% | [4]; at 50.0 µM -4.25% | [4]; at 100.0 µM -5% | [5]; at 1.2 µM -2% | [5]; at 3.7 µM 0% | [5]; at 11.0 µM -2% | [5]; at 33.0 µM 1% | [5]; at 50.0 µM -3.3% | [5]; at 100.0 µM -7% | [6]; at 1.2 µM -2% | [6]; at 3.7 µM -4% | [6]; at 11.0 µM 0% | [6]; at 33.0 µM -2% | [6]; at 100.0 µM -3% | [7] 1.35% | [8]; at 1.2 µM -2% | [8]; at 3.7 µM 3% | [8]; at 11.0 µM 1% | [8]; at 33.0 µM -11% | [8]; at 100.0 µM -6% | [9] 24.4% | [10]; at 1.2 µM 1% | [10]; at 3.7 µM 1% | [10]; at 11.0 µM -1% | [10]; at 33.0 µM -7% | [10]; at 50.0 µM 14.3% | [10]; at 100.0 µM -7% | [11]; at 1.2 µM -1% | [11]; at 3.7 µM 0% | [11]; at 11.0 µM -3% | [11]; at 33.0 µM -3% | [11]; at 100.0 µM -4% | [12]; at 1.2 µM 0% | [12]; at 3.7 µM -1% | [12]; at 11.0 µM -1% | [12]; at 33.0 µM -1% | [12]; at 100.0 µM -4% | [13]; at 1.2 µM 0% | [13]; at 3.7 µM -2% | [13]; at 11.0 µM 1% | [13]; at 33.0 µM 1% | [13]; at 100.0 µM -3% | [14] 30.6% | [15]; at 1.2 µM -2% | [15]; at 3.7 µM -3% | [15]; at 11.0 µM -5% | [15]; at 33.0 µM -6% | [15]; at 100.0 µM -7%
